From PubChem BioAssay
Sampled rows, rich in hits. Any-hit rate of the full collection: about 5.4%.
GAA850 FXN act = frataxin GAA850 promoter activation; HEK293 lucGAA850 FXN promoter luciferase reporter, 24 h; percent of 10 µM SAHA response; activation, % at 6 µM; 360,000 compounds, 0.56% hits;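 active means activation above the average of all compounds screened plus 3 SD, cutoff fixed separately per campaign, cut at about 7.5% in these data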
NR0B1 inh = inhibitors of human orphan nuclear receptor DAX1 (NR0B1) | 340,000 compounds, 0.99% hits | AID 504766 | P51843 | inhibition, % at 6.75 µM | HEK293 Gal4-DAX1 luciferase reporter, luminescence;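 active means inhibition above the mean over all tested compounds plus 3 SD, cut at about 4.2% in these data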;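 further: inhibition shows as a rise in luminescence from relieved DAX1 repression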
HSF1 inh = HSF1 inhibition | activity change, negative = inhibition, % at 7.5 µM (by protocol) | NIH3T3-HGL HSE-luciferase, MG132-induced, luminescence 8 h; hits give low values | 300,000 compounds, 0.77% hits;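 active means more than half of replicate wells show activity change below -50%, luminescence cut by over half; inconclusive means some wells, but at most half, below -50%; inactive means no replicate well below -50%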;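 further: luciferase reports HSF-1 transcriptional activity via heat shock element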
HSF-1 act = increases HSF-1 driven luciferase reporter signal | NIH3T3-HGL HSF-1 luciferase reporter, MG132, 8 h; 100% = twice DMSO control signal | activation, % at 9 µM | 300,000 compounds, 1.7% hits | AID 504408;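 active means mean replicate activation of at least 50% with a set share of replicates each reaching 50%; inconclusive means only one of those two conditions met; inactive means mean below 50% and too few replicates reaching it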
AHR act = human AHR activation; P35869; AHR-responsive luciferase reporter cells, luminescence; activation, % at 5 µM; 320,000 compounds, 2.5% hits; in the data active means activation above about 47%
Target sequence (P35869 whole entry, looked up): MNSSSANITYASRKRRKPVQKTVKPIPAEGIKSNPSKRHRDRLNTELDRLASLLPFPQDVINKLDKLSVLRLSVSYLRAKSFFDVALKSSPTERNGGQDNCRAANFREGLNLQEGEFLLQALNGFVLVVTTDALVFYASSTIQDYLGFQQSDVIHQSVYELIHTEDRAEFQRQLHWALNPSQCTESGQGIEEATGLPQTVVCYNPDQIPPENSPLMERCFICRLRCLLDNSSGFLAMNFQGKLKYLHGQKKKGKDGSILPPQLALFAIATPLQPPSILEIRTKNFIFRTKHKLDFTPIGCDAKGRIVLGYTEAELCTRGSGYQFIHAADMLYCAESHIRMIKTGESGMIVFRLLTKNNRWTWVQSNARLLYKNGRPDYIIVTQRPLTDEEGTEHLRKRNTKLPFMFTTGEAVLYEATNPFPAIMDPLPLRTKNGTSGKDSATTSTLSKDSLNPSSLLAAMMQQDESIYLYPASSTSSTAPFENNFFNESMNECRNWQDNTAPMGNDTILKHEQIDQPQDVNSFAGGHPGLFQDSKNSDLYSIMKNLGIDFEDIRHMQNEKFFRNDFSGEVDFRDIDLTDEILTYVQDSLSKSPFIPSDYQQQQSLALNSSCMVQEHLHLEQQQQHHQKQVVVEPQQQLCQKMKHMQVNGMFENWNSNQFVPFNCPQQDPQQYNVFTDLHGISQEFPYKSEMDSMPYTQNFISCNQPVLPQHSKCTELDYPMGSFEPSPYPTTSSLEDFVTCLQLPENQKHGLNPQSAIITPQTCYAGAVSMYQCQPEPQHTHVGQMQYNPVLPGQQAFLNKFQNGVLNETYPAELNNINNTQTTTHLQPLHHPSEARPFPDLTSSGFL
Of the large screens only hits and unclear results are named; the others gave an inactive call.

COc1ccc(CCC(=O)NCC(c2ccco2)N2CCc3ccccc32)cc1 (centres undefined)	none
COc1cccc(N/C(N)=N/c2nc(C(F)(F)F)cc(C(F)(F)F)n2)c1	none
Cc1cc(C)c2c(N)c(C(=O)Nc3ccccc3F)sc2n1	NR0B1 inh 5.3
CC(On1nnc2ccc(S(=O)(=O)N3CCOCC3)cc21)C(=O)Nc1ccccc1F (centres undefined)	NR0B1 inh 5.0
CCn1c(O)c(N=NC(=O)CNC(=O)c2ccco2)c2ccccc21	none (no result: HSF1 inh, HSF-1 act)
CC(C)c1ccc(C(=O)NCc2ccc(Cl)cc2)cc1	HSF-1 act 57
COc1ccc(-c2csc(-n3cccn3)n2)cc1	HSF-1 act 61
CCOc1ccc(C2=Nn3c(nnc3-c3ccco3)SC2)cc1	none
Nc1ccc2c(c1)Nc1ccccc1CC2	AHR act 50
Cn1c(=O)c2c(nc(N/N=C/c3ccc(OC(=O)c4ccco4)cc3)n2Cc2ccc(F)cc2)n(C)c1=O	HSF-1 act 56
O=C(Cc1cccs1)NCCSc1c(-c2ccc(Cl)cc2)[nH]c2ccccc12	AHR act 51
O=c1[nH]cnc2scc(-c3ccc(-c4ccccc4)cc3)c12	HSF-1 act 58
Cc1ccc(/C=N/Nc2nnc(Cl)c3ccccc23)cc1	HSF-1 act 64.6, AHR act 61.0
Cc1cc(NCCCN2CCOCC2)n2c(nc3ccccc32)c1C#N	AHR act 73
COc1ccc(OC)c(NC(=O)Cn2nc(C)c3ccccc3c2=O)c1	none
COC(=O)c1sccc1NC(=O)CSc1ccccc1N	NR0B1 inh 4.8
N/C(=N\OC(=O)C1CCCCC1)c1ccc(Cl)cc1	HSF-1 act 85
Cc1ccc(NC(=O)c2cc(-c3ccc(C)o3)nc3ccccc23)cc1	AHR act 57
Brc1cccc(/C=N\n2cnnc2)c1	none
CCc1cccc(C)c1NC(=O)c1cccnc1	none
CCOC(=O)c1cnn(C)c1NC(=O)c1ccc([N+](=O)[O-])cc1	none
Cc1nnc(SCC(=O)Nc2ccccc2F)n1-c1ccc(F)cc1	none
O=C1OC(Sc2ccccc2)(c2ccccc2)c2ccccc21 (centres undefined)	none (no result: HSF1 inh, HSF-1 act, AHR act)
Cc1[nH]c(C)c(S(=O)(=O)N2c3ccccc3CC2C)c1C(=O)N1CCCCC1 (centres undefined)	none
O=C(Cc1cccc(NC(=O)C2CCCN(C(=O)C3CCCC3)C2)c1)Nc1cccc(C(=O)N2CCCCC2)c1 (centres undefined)	none (no result: HSF1 inh, HSF-1 act, AHR act)
CCn1c(CSc2nc3ccccc3s2)nc2ccccc21	HSF-1 act 76
O=C(Cc1c(Cl)cccc1Cl)N/N=C/c1cccnc1	none (no result: HSF1 inh, HSF-1 act, AHR act)
O=C(OC1CCCCC1)c1cc2ccccc2oc1=O	HSF-1 act 52
COc1ccccc1NC(=O)C(C)OC(=O)/C=C/c1ccc2ccccc2n1 (centres undefined)	HSF-1 act 63
CCN(CC)C(=O)C1=C(C)N(Cc2ccc(OC)cc2)C(=O)C(CC(=O)NCc2cccc3ccccc23)C1 (centres undefined)	none (no result: HSF1 inh, HSF-1 act, AHR act)
O=S(=O)(NC12CC3CC(CC(C3)C1)C2)c1ccc(F)cc1	none
O=S(=O)(c1ccc(F)cc1)c1snnc1-c1ccccc1	none
COc1cc(CNc2ccc(CNc3ncn[nH]3)cc2)ccc1OCC(=O)NC(C)(C)C	AHR act 56
O=S(=O)(Nc1ncnc2sc3c(c12)CCC3)c1ccc(Cl)s1	AHR act 48
N=c1c2c(ncn1CCCO)Oc1c(ccc3ccccc13)C2c1ccccc1 (centres undefined)	HSF1 inh -66
Cc1ccc(-c2[nH]c3ccccc3c2SCCNC(=O)c2cc3ccccc3oc2=O)cc1	none
CCN(C(=O)CN1C(=O)S/C(=C\c2cccc(Cl)c2)C1=O)C1CCS(=O)(=O)C1 (centres undefined)	HSF-1 act inconclusive
CCCCCCCCCCOC(=O)Cn1c(COc2ccccc2C)[n+](C)c2ccccc21	none
Cc1cc(C)n2nc(C(=O)N/N=C/c3c4ccccc4cc4ccccc34)nc2n1	HSF-1 act 188
COc1ccc(NC(=S)N2CCN(Cc3ccco3)CC2)c(OC)c1	none
CN(C)Cc1c(O)ccc2c(=O)c(-c3ccc(Cl)cc3)coc12	AHR act 66
Cn1c(Cl)c(C(=O)Nc2ccc(Cl)cc2)c2ccccc21	AHR act 57 (no result: HSF1 inh, HSF-1 act)
CC(=O)c1ccc(OCc2cc(C(=O)NC3CCCCC3)no2)cc1	none
C(=C\c1ccccc1)/C=N/Nc1nc2ccccc2[nH]1	AHR act 65
O=C(CN1C(=O)S/C(=C\C=C\c2ccccc2)C1=O)Nc1cccc(O)c1	HSF-1 act 154
O=C(OCc1nc2ccccc2s1)c1ccc(Br)o1	NR0B1 inh 4.6
CCOC(=O)C(C(=O)OCC)c1cc(Br)c2noc3c2c1C(=O)c1ccccc1-3	HSF-1 act 52
CCNc1nc(Nc2ccc(C)c(Cl)c2)c2cnn(C)c2n1	AHR act 54
COc1cc(NC(=O)CC(C)C)ccc1NC(=O)c1ccco1	NR0B1 inh 4.4, HSF-1 act 54
Cc1ccc(NC(=O)OCc2cccs2)cc1	none (no result: GAA850 FXN act, NR0B1 inh)
COc1ccc(-c2nc(C)c(C(C)=O)n2O)cc1OC	AHR act 48
CCC(NC(=O)C(C)NC)C(=O)N1CCCC1C(=O)NC1CCCc2ccccc21 (centres undefined)	none (no result: HSF1 inh, HSF-1 act)
Cc1ccccc1OCC(=O)NCCNC(=O)c1cccnc1	none
Nc1nc(Br)c2c(F)cccc2c1-c1ccc(Cl)cc1	HSF-1 act 149
COc1cc(NC(=O)C[n+]2ccc(C(=O)c3ccccc3)cc2)cc(OC)c1	none (no result: HSF1 inh, HSF-1 act)
O=C(CO/N=C/c1ccc(OC(F)F)cc1)NC1CCCCCC1	none
Cc1ccc(OCCN2CCC2(C)C(=O)NCc2ccc(C(F)(F)F)cc2)cc1 (centres undefined)	none (no result: NR0B1 inh, HSF1 inh, HSF-1 act, AHR act)
CN(Cc1cn(C)nc1-c1ccccc1F)Cc1nccn1C	none
COc1ccc(S(=O)(=O)NCC2CCCN(C(=O)C3CCCC3)C2)cc1 (centres undefined)	HSF1 inh -62
O=C(CCC(=O)N(CC(=O)NC1CCCCC1)Cc1cccs1)Nc1nccs1	none
Cc1cccn2c(=O)c(C=O)c(N3CCSCC3)nc12	none
CCC(c1ccccc1)c1nnc(NC(=O)c2ccco2)s1 (centres undefined)	none (no result: NR0B1 inh)
CC(NS(=O)(=O)c1ccc(Br)cc1F)[C@H](O)c1ccccc1 (some centres undefined)	none (no result: HSF1 inh, HSF-1 act, AHR act)
CN(C)Cc1c[nH]c2nc[nH]c(=O)c12	none (no result: HSF1 inh, HSF-1 act, AHR act)
O=C(Cc1ccccc1F)Nc1cccc(S(=O)(=O)N2CCCCC2)c1	none (no result: HSF1 inh, HSF-1 act, AHR act)
